# Test results published in PubChem BioAssay (EPA / NIEHS).
# Inconclusive results are not listed. Calls of active or inactive are those of the source. How the source made its calls: active means hit-call score of the fitted dose curve at least 0.9, where 1 is the maximum; inconclusive means response in the unintended direction; inactive means score below 0.9.
# Read-out: ABC Transporter (ABCB11), ABCB11 (gene 8647)
# Test: CLD_ABCB11_48hr: CellzDirect (CLD) Gene Expression Assay for ABC Transporter (ABCB11) at 48 hours (AID 2283697)
# Method: CLD_48hr is a cell-based, multiplexed-readout assay that uses hepatocyte, a human liver primary cell, with measurements taken at 48 hours after chemical dosing in a 96-well plate.CLD_ABCB11_48hr is one of 16 assay component(s) measured or calculated from the CLD_48hr assay. It is designed to make measurements of mRNA induction, a form of inducible reporter, as detected with chemiluminescence signals by Quantitative Nuclease Protection Assay (qNPA) technology.Data from the assay component CLD_ABCB11_48hr was analyzed at the endpoint, CLD_ABCB11_48hr, in the positive analysis fitting direction relative to DMSO as the negative control and baseline of activity. Using a type of inducible reporter, gain-of-signal activity can be used to understand changes in the reporter gene as they relate to the gene ABCB11. Furthermore, this assay endpoint can be referred to as a primary readout. To generalize the intended target to other relatable targets, this assay endpoint is annotated to the transporter intended target family, where subfamily is ABC transporter.
# Human hepatocyte cultures were treated daily for two consecutive days with fresh dosing solutions containing appropriate concentrations of the 320 ToxCast chemicals (chemical identities were blinded to CellzDirect and other ToxCast collaborators), vehicle control (0.2% DMSO), and positive control inducers as summarized in Table 1. Due to the large number of treatment groups and chemicals examined, the ToxCast chemicals were divided into two groups (spanning two independent cultures of hepatocytes from separate donor preparations (Hu778: ToxCast plates 1 and 2; Hu776: ToxCast plates 3 and 4). Each preparation of human hepatocyte cultures was treated with respective vehicle control, medium only control, set of six positive controls/reference chemicals for the five hepatic receptor pathways, and a subset of eight of the ToxCast chemicals (indoxacarb, pyrithiobac-sodium, norflurazon, cyhalofop-butyl, methomyl, thiram, acetochlor, and propiconazole). These replicate data, coupled with internal replicates designed within the blinded ToxCast chemical library, provided additional data to evaluate interindividual differences between hepatocyte preparations and their potential impact on chemical profiles.Cell morphology and integrity were evaluated using phase-contrast microscopy as an indicator of hepatocyte cell health (Tyson & Green, 1987). Cultures for each treatment group (i.e., media, vehicle [0.2% DMSO], positive control inducers [multiple concentrations], and the ToxCast chemicals [multiple concentrations]) were observed and cell morphology was assessed relative to vehicle control cultures at each harvest time point (0, 6, 24, or 48 h). […] Images were evaluated at the conclusion of the study to assess changes in cell integrity and account for the effects of chemical exposure on uncharacteristic changes in concentration-dependent gene expression profiles. The results from these determinations of apparent cytotoxicity were annotated (yes/no) alongside the corresponding qNPA data for reference.At the conclusion of each treatment period, hepatocyte cultures (96-well) were washed with 1 volume of HBSS, lysed by addition of 25 ul ArrayPlate lysis buffer (HTG, Tucson, AZ), and 70 ul/well of Denaturation Oil, denatured by incubation at 95C for 10 min, and frozen at approximately -70C until analysis by nuclease protection assay (qNPA) (Roberts et al., 2007). For qNPA analysis, cell lysates were thawed at 50C for approximately 30 min, qNPA probes were added, and samples were incubated at 95C for 10 min to begin the detection process by denaturing the target RNA, dissociating the duplexes and secondary structure hybridization. At the conclusion of the hybridization period, S1 nuclease reagent was added to each sample to digest all nonprotected nucleotides at 50C for 60-90 min. […]
Structure (SMILES),outcome,AC50
CNC(=O)/C=C(\C)OP(=O)(OC)OC,inactive,
O=C1c2ccccc2C(=O)N1SC(Cl)(Cl)Cl,inactive,
COc1cc(OC)nc(NC(=O)NS(=O)(=O)c2cc(NC=O)ccc2C(=O)N(C)C)n1,inactive,
COC(=O)c1ccccc1S(=O)(=O)NC(=O)N(C)c1nc(C)nc(OC)n1,inactive,
CCOCN(C(=O)CCl)c1c(C)cccc1CC,inactive,
Cc1cc(C)nc(NC(=O)NS(=O)(=O)c2ccccc2C(=O)OC2COC2)n1,inactive,
O=C(NC(=O)c1c(F)cccc1F)Nc1ccc(OC(F)(F)C(F)OC(F)(F)F)c(Cl)c1 (centres undefined),inactive,
CCOc1nc(NC)nc(NC(=O)NS(=O)(=O)c2ccccc2C(=O)OC)n1,inactive,
Oc1cc(Cl)ccc1Oc1ccc(Cl)cc1Cl,inactive,
O=C(Nc1ccccc1)Nc1cnns1,inactive,
CCc1ccc(C(=O)NN(C(=O)c2cc(C)cc(C)c2)C(C)(C)C)cc1,inactive,
COP(=S)(OC)Oc1ccc([N+](=O)[O-])cc1,inactive,
Clc1ccccc1-c1nnc(-c2ccccc2Cl)nn1,inactive,
Oc1ccc(Cl)cc1Cc1ccccc1,inactive,
CC[C@H](C)[C@H]1O[C@]2(C=C[C@@H]1C)C[C@@H]1C[C@@H](C/C=C(\C)[C@@H](O[C@H]3C[C@H](OC)[C@@H](O[C@H]4C[C@H](OC)[C@@H](O)[C@H](C)O4)[C@H](C)O3)[C@@H](C)/C=C/C=C3\CO[C@@H]4[C@H](O)C(C)=C[C@@H](C(=O)O1)[C@]34O)O2 (tested in a mixture with another compound),,206 nM (active)
CCCN(CCC)c1c([N+](=O)[O-])cc(C(F)(F)F)cc1[N+](=O)[O-],inactive,
N#Cc1c(Cl)c(Cl)c(Cl)c(C#N)c1Cl,inactive,
CCS(=O)(=O)c1cccnc1S(=O)(=O)NC(=O)Nc1nc(OC)cc(OC)n1,inactive,
COP(=O)(OC)OC=C(Cl)Cl,inactive,
